Source: PubChem (National Center for Advancing Translational Sciences (NCATS))
Sampled rows, rich in hits. Any-hit rate of the full collection: about 12%.
L3MBTL1 inh: inhibitors of human L3MBTL1. Potency, µM (top dose mostly 57.1 µM), inactives show at the top dose activity, negative = inhibition, most hits filed as inhibitors. AlphaScreen L3MBTL1–H3K9me1 peptide binding. 230,000 compounds, 0.66% hits; note: % is set by controls: 0 for no effect and ±100 for the full control effect; nearly all actives have a fitted effect of over 60% in size
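First, the protein-peptide complex forms for 30 min at room temperature (L3MBTL1 50 nM, biotinylated H3K9me1 peptide 75 nM). Next, compounds are pin-transferred and incubated 30 min. Finally, AlphaScreen beads are added and read after 30 min.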
BAZ2B block: blocks human BAZ2B | 360,000 compounds, 4.4% hits | Potency, µM (top dose mostly 114 µM), for inactives: at the highest dose activity change, negative = inhibition, hits mostly inhibitors | AID 504333 | Q9UIF8 | AlphaScreen BAZ2B-H3K14Ac peptide displacement; note: % is set by controls: 0 for no effect and ±100 for the full control effect; nearly all actives have a fitted effect of over 60% in size
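Protein-peptide AlphaScreen: BAZ2B 50 nM, b-H3K14Ac 50 nM, 1x PBS pH 7.4 + 0.01% Tween-20. Preincubation 30 min RT; cpd 30 min RT (top 110 uM); beads 20 min RT, light-protected.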
G9a inh: blocks human histone lysine methyltransferase G9a. 350,000 compounds, 8.8% hits. AID 504332. Potency, µM (top dose mostly 102 µM), for inactives: at the highest dose activity, negative = inhibition, hits mostly inhibitors. G9a H3K9 monomethylation, AlphaScreen, 2 h. Q96KQ7; note: % is set by controls: 0 for no effect and ±100 for the full control effect; nearly all actives have a fitted effect of over 75% in size
Target sequence (Q96KQ7 913-1193 limits assumed): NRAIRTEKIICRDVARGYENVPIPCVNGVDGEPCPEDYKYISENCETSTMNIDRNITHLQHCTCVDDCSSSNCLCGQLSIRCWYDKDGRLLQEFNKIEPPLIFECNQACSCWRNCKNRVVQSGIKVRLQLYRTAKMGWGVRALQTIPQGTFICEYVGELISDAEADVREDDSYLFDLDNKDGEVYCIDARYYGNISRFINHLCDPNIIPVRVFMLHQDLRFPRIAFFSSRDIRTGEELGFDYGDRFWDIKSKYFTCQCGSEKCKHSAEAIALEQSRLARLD
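AlphaScreen detection with an anti-monomethyl H3K9 antibody quantified product after a 2 h room-temperature reaction containing 500 nM biotinylated H3K9 peptide, 20 µM SAM and 20 nM enzyme, which had been preincubated 15 min with compound.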
Sfp inh: Sfp phosphopantetheinyl transferase inhibition. Potency, µM, without a hit: largest response in the series, negative = inhibition, most hits filed as inhibitors. Q9F4F7. 310,000 compounds, 3.5% hits. Biochemical Sfp PPTase activity, qHTS;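 note: the enzyme is Sfp with the accession as filed and its product quenches rhodamine fluorescence; 0% = enzyme reaction without inhibitor and -100% = no enzyme wells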
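With Hepes-Na pH 7.6 buffer containing 10 mM MgCl2, Sfp (15 nM) modified BHQ-2-YbbR (12.5 uM) using rhodamine-CoA (5 uM). Two reads 30 minutes apart at 525/598 nm yielded each well's rate.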
JMJD2A Tudor: JMJD2A Tudor domain (human) inhibition; O75164; Potency, µM (series often up to 114 µM), for inactives: at the highest dose activity change, negative = inhibition, most hits filed as inhibitors; 390,000 compounds, 4.4% hits; AlphaScreen JMJD2A-Tudor / H3K4me3 peptide binding; note: % is set by controls: 0 for no effect and ±100 for the full control effect; nearly all actives have a fitted effect of over 50% in size
HP1b binding inh: inhibitors of HP1-beta chromodomain binding to methylated histone tails; P83916; AlphaScreen HP1-beta / biotin-H3K9me3 peptide binding; Potency, µM (highest dose often 114 µM), for the others: at the highest dose activity change, negative = inhibition, most hits filed as inhibitors; 390,000 compounds, 0.56% hits; AID 540317; note: nearly all actives have a fitted effect of over 70% in size
Target sequence (P83916 whole entry, looked up): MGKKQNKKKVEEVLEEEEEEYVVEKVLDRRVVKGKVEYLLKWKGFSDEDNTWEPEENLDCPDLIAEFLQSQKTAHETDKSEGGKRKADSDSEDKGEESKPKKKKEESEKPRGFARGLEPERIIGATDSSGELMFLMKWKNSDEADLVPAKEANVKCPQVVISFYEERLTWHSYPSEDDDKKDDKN
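AlphaScreen: HP1-beta (50 nM) preformed 30 min with biotin-H3(1-18)K9me3 peptide (50 nM) in PBS pH 7.4, 0.01% Tween-20. Compound added for 30 min at RT, then streptavidin donor/nickel chelate acceptor beads (10 ug/mL) for 30 min.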
An asterisk follows results filed as active; ? = inconclusive; nt = not tested or not shown; [ ] = another dose, or the depositor's remark. Calls come from the whole dose curve; as a rule, active = well fitted curve in the direction sought with a large enough effect; inconclusive = small, poorly fitted or top-dose-only effect, or another doubt; inactive = no such curve, though single readings can be large; an effect the other way counts as inactive or inconclusive. Potency is the fitted concentration of half-maximal effect.

SMILES	L3MBTL1 inh	BAZ2B block	G9a inh	Sfp inh	JMJD2A Tudor	HP1b binding inh
CN(C)c1ccc(O)c2c1CC1CC3C(N(C)C)C(=O)C(C(N)=O)=C(O)[C@@]3(O)C(=O)C1=C2O (stereo partly drawn)	nt	nt	nt	nt	8.9µM*	3%
O=C(CNC(=O)c1ccc(-c2ccccc2)cc1)OC(C(=O)Nc1cc(C(F)(F)F)ccc1Cl)c1ccccc1 (stereo not drawn)	nt	nt	nt	nt	-8%	nt
O=C(NCc1ccco1)c1cnn2c1NC(c1ccc(Br)cc1)CC2C(F)(F)F (stereo not drawn)	0%	?	50µM*	2%	?	?
COc1ccc(-n2c3c(cc(-c4nc(-c5ccc(Cl)cc5)cs4)c2=O)C(=O)CC(C)(C)C3)cc1Cl	nt	-36%	8.9µM*	nt	-10%	29%
CC1(OC(=O)c2cccs2)C(=O)C=C2C=C3CCCN3C=C2C1=O (stereo not drawn)	nt	45µM*	-37%[59 µM]	-4%	56µM*	?
Cc1nc2ccccc2n1CCc1nc2c3ccccc3nc(SCC(=O)Nc3ccc(C(C)C)cc3)n2n1	nt	-39%	5%[59 µM]	nt	-29%	9%
COCCCNCCCCOc1c(Cl)cc(C)cc1Br	-4%	22µM*	nt	-53%	2.5µM*	?
CCCSc1nc2c(c(=O)[nH]c(=O)n2C)n1Cc1ccc(C)cc1	6%	8%	6%	-4%	-13%	25%
O=C(/C=C/c1ccco1)Nc1ccccc1C(=O)Nc1cccc(C(=O)O)c1	?	-23%	50µM*	?	-30%	-4%
CCOC(=O)CSc1[nH]c(=O)cc(C)c1C#N	nt	-24%	-1%[59 µM]	2%	-18%	69%
Cc1ccnc(NC(=O)CS(=O)(=O)c2ccccc2)c1	nt	3%	-2%	9%	-1%	37%
Cc1ccc(C2c3[nH]c4ccccc4c3C[C@H]3C(=O)N(c4ccccc4C(=O)N4CCC[C@H]4C(=O)O)C(=O)N23)cc1 (stereo partly drawn)	nt	-7%	19%[12.7 µM]	4%	-20%	3%
O=S(=O)(Nc1ccc(Br)cc1)c1cccc(NC(=S)NCCN2CCOCC2)c1	nt	-15%	32µM*	?	-14%	-14%
N=c1n(CCN2CCCCC2)c2ccccc2n1CC(=O)c1cccc([N+](=O)[O-])c1	-5%	?	45µM*	1%	-24%	14%
Cc1ccc(NC2=CC(=O)c3sc(C)nc3C2=O)cc1	nt	nt	nt	-11%	nt	nt
O=C(CN1C(=O)COc2ccc(S(=O)(=O)NC3CCCC3)cc21)Nc1ccc(Cl)cc1	nt	-3%	1%[59 µM]	nt	-11%	19%
CCCC(=O)Nc1sc(C)c(C)c1C#N	-1%	-23%	45µM*	-22%	-12%	-6%
C#CCCCO/N=C1/[C@H]2O[C@@H]2[C@@H](O)[C@H]2[C@H]1CCn1c(=O)n([C@@H](CC)c3ccccc3)c(=O)n12	nt	nt	nt	8%	nt	nt
COC(=O)C1=C(C)N(Cc2ccccc2)C(=NCc2cccc(Cl)c2)N[C@H]1c1cccc(F)c1	4%	-6%	nt	56µM*	-22%	3%
Cn1c2ccccc2c(=O)c2c(=O)n(Cc3ccco3)c(-c3ccc(Cl)cc3Cl)nc21	-9%	-15%	-27%	8.9µM*	nt	nt
Cc1ccc(C2C3=C(CC(C)(C)CC3=O)NC3=C2C(=O)c2ccccc23)cc1 (stereo not drawn)	?	32µM*	14µM*	-17%	50µM*	?
COc1cccc2c1C(=O)c1ccc3ccccc3c1C2=O	nt	?	40µM*	-6%	?	17%
Cc1ccc(-c2nc(S(=O)(=O)c3ccc(C)cc3)c(N3CCOCC3)o2)cc1	nt	?	4.5µM*	-46%	79µM*	?
COc1cccc(-c2nc(CS(=O)CC(=O)NCc3ccccc3Cl)c(C)o2)c1 (stereo not drawn)	nt	-37%	35µM*	?	-18%	19%
Cc1cc(N2CCN(Cc3cn(C)nc3-c3cccc(Cl)c3)CC2)cc(C)n1	5%	45µM*	nt	-3%	-15%	0%
SMILES	L3MBTL1 inh	BAZ2B block	G9a inh	Sfp inh	JMJD2A Tudor	HP1b binding inh
CCOC(=O)CC1Sc2ccccc2NC1=S (stereo not drawn)	-17%	-33%	45µM*	40µM*	-8%	15%
Cc1cc(C(=O)N/N=C/c2ccco2)n[nH]1	31%	11%	5%	-9%	-5%	24%
Cc1ccc(S(=O)(=O)N(C)/N=C/c2ccc(C(=O)O)cc2)cc1	nt	-2%	45µM*	8%	-7%	42%
COc1ccc(-c2cc(=Nc3c(C)n(C)n(-c4ccccc4)c3=O)c3ccccc3o2)cc1	nt	-31%	?	-12%	?	-11%
COc1ccc(NC(=O)Nc2nc3c(s2)CCCC3)cc1	-14%	-10%	79µM*	-6%	-21%	13%
Cc1ccc(CN2C(=O)c3ccccc3Sc3ccc(C(=O)NC4CCCCC4)cc32)cc1	nt	-3%	10%[59 µM]	nt	-12%	15%
O=C(C[n+]1cc(Br)cc(Br)c1)c1ccc(Cl)cc1	nt	-14%	?	4%	-28%	35%
CCc1ccc2[nH]c(=O)c(C(c3nnnn3CCOC)N3CCN(c4ccc(F)cc4)CC3)cc2c1 (stereo not drawn)	nt	?	?	18µM*	-25%[11.4 µM]	-20%
O=C(O)c1ccc(N/N=C/c2ccc3c(c2)OCO3)cc1	35%	-22%	nt	-1%	-16%	22%
O=C(Nc1ccc(F)c(Cl)c1)Nc1c[nH]c(=O)[nH]c1=O	nt	2%	2%[59 µM]	nt	1%	27%
c1ccc(CN2CCOCC2)nc1	nt	nt	nt	nt	11µM*	10%
Cc1cc(C)c(Cn2cnc3nc4c(cc3c2=O)CCCC4)c(C)c1	nt	-15%	0%[59 µM]	nt	-21%	11%[57 µM]
CCOC(=O)C1CCN(Cc2coc3c(Cl)cc(Cl)cc3c2=O)CC1	6%	?	11µM*	?	20µM*	-7%
COc1ccc(S(=O)(=O)N2CCN(Cc3cc(OC)c(O)c(OC)c3)CC2)cc1	nt	50µM*	7.1µM*	-25%	22µM*	?
Cc1ccc(-c2cc3nccc(-c4cc([N+](=O)[O-])ccc4O)n3n2)cc1	nt	?	-51%[59 µM]	nt	-18%	14%
Cc1sc(NC(=O)c2cc(-c3ccc(Cl)cc3)nc3ccccc23)c(C(N)=O)c1C	-4%	2%	13µM*	?	-14%	?
Cc1cccc(NNC(=O)c2c(F)cccc2Cl)c1	4%	-9%	71µM*	5%	-3%	54%
Cc1[nH]nc2c1C(c1ccc(O)cc1)C1=C(CC(C)(C)CC1=O)N2 (stereo not drawn)	nt	-6%	7%	15%	-3%	21%
Clc1cccc(OCCCCN2CCCCC2)c1	-2%	56µM*	?	-13%	22µM*	?
COc1cc(C(=O)O/N=C2/C=C(C)C(=O)C=C2C)cc(OC)c1OC	11%	-9%	-11%[59 µM]	6%	-13%	61%
